Compound activity deposited in PubChem by National Center for Advancing Translational Sciences (NCATS).
PNC inhibitor: inhibitors of perinucleolar compartment assembly; PC3M PTB-GFP, PNC prevalence imaging, 16 h; active compounds read low; activity change (PNC), negative = inhibition, % at 10 µM; actives 3.1% (n = 140,000); AID 2417;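 active means readout at or below -70, meaning at least 70% loss of cells showing the perinucleolar compartment, a nuclear body marking cancer cells; inconclusive means readout between -30 and a set limit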
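Compounds are pinned in duplicate onto adhered PC3M cells stably expressing GFP-tagged PTB and incubated 16 h at 37 C. Cells are then fixed, nuclei stained with Hoechst, and PNC-positive cells counted.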
HPGD inh: inhibitors of human 15-hydroxyprostaglandin dehydrogenase (HPGD); P15428; purified HPGD, NADH fluorescence kinetic, PGE2 substrate; Potency, µM, actives largely listed as inhibitors; actives 4.3% (n = 150,000)
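20 nM HPGD preincubated 15 min at room temperature with compound in 50 mM Tris-HCl pH 8, 0.01% Tween 20. Started with 1 mM NAD+ and 30 uM prostaglandin E2; NADH fluorescence (360/450 nm) read 5 times over 30-s intervals, last minus first.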
ALDH1A1 inh: ALDH1A1 (human) enzyme inhibition | P00352 | Purified ALDH1A1, NADH fluorescence, propionaldehyde substrate | Potency, µM (highest dose often 75.3 µM), most hits filed as inhibitors | actives 7.3% (n = 220,000)
Target sequence (P00352 whole entry, looked up): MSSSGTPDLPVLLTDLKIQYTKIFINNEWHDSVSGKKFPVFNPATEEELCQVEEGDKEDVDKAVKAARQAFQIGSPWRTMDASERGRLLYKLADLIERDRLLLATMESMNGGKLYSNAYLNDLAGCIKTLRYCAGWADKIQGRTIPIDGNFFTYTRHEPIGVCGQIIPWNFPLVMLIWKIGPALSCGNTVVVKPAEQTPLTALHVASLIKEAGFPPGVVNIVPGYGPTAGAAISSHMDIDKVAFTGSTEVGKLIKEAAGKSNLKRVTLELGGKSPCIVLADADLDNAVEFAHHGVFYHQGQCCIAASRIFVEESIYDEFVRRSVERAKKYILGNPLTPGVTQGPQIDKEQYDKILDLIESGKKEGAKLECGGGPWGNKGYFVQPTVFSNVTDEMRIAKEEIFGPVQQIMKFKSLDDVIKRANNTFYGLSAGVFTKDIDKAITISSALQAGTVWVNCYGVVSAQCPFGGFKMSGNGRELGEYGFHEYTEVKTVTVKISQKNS
A number is an active result. Compounds with a hit are over-represented: about 11% of the library has one in this group of screens. Unless noted, the call rests on the fitted dose curve; in most records, active means well fitted inhibition curve with a large enough effect (not every such curve was filed as active); inconclusive means small, poorly fitted or top-dose-only effect, or another doubt; inactive means no such curve, though single readings can be large or run the other way.

How did O=C(COC(=O)c1cccc(S(=O)(=O)N2CCOCC2)c1)Nc1ccc2c(c1)OCO2 do in these assays?
PNC inhibitor: -100.0; HPGD inh: inactive; ALDH1A1 inh: inactive

How did O=S(=O)(c1ccccc1)N(C1=NCCS1)S(=O)(=O)c1ccccc1 do in these assays?
PNC inhibitor: inconclusive; HPGD inh: inactive; ALDH1A1 inh: 8.9µM

What do the screens show for `CC1=CC(C)C2C(=O)N(O)C(=O)C2C1` (stereo not drawn)?
PNC inhibitor: inconclusive; HPGD inh: inactive; ALDH1A1 inh: 14.1µM

What do the screens show for `CNC(=O)N(C1=NCC(C)(C)S1)c1ccc(F)c(Cl)c1`?
PNC inhibitor: inactive; HPGD inh: inactive; ALDH1A1 inh: inactive

Results for Cc1ccnc(NS(=O)(=O)c2ccc(NS(=O)(=O)c3ccccc3)cc2)n1 ?
PNC inhibitor: -100; HPGD inh: inactive; ALDH1A1 inh: inconclusive

Results for C[C@]12C=CC(=O)C=C1CCC1C2C(=O)C[C@]2(C)C1CC[C@]2(O)C(=O)CO (stereo partly drawn) ?
HPGD inh: inactive; ALDH1A1 inh: inactive

What do the screens show for `COC(=O)c1cc(COc2ccc3c(c2)oc(=O)c2ccccc23)c(C)o1`?
PNC inhibitor: inactive; HPGD inh: inactive; ALDH1A1 inh: inconclusive

Results for O=C(Nc1ccccc1)N1CCC(C(=O)N2CCN(c3ccccc3F)CC2)CC1 ?
ALDH1A1 inh: inactive

What do the screens show for `Cc1cccc(N2CCN(Cc3nc(CC4CC4)no3)CC2)n1`?
ALDH1A1 inh: inactive

How did Cc1nc(C(N)=O)nc2ccccc12 do in these assays?
ALDH1A1 inh: inactive

How did COc1ccc2oc(-c3ccccc3)c(C(=O)N3CCOCC3)c2c1 do in these assays?
PNC inhibitor: inactive; HPGD inh: inconclusive; ALDH1A1 inh: inconclusive

How did N#Cc1c(N)n[nH]c1-c1cc2c([nH]1)CCCC2 do in these assays?
PNC inhibitor: -100; HPGD inh: inactive; ALDH1A1 inh: inactive

Results for NC(=O)c1cc[n+](CC2=C(C(=O)O)N3C(=O)[C@@H](NC(=O)[C@@H](c4ccccc4)S(=O)(=O)[O-])[C@H]3SC2)cc1 ?
HPGD inh: inactive; ALDH1A1 inh: inactive

Results for CCCC(=O)Nc1ncnc2c1ncn2[C@@H]1O[C@H]2COP(=O)(O)O[C@@H]2[C@@H]1OC(=O)CCC ?
HPGD inh: inactive; ALDH1A1 inh: inactive

How did CC[n+]1c(/C=C/N(C)c2ccccc2)oc2ccc(F)cc21 do in these assays?
PNC inhibitor: inactive; HPGD inh: inactive; ALDH1A1 inh: 14µM

Results for CN1CCN(C(c2ccccn2)c2cc(Cl)c3cccnc3c2O)CC1 (stereo not drawn) ?
ALDH1A1 inh: 10µM

How did COC(=O)c1cc(NCc2cccs2)ccc1N1CCOCC1 do in these assays?
PNC inhibitor: inactive; HPGD inh: inactive; ALDH1A1 inh: 18µM

Results for COc1ccccc1-c1cncnc1Nc1ccccc1 ?
ALDH1A1 inh: inactive

Results for CN(Cc1ccccc1)C(=O)[C@H](Cc1ccc2ccccc2c1)NC(=O)[C@@H]1C[C@@H](O)CN1C(=O)c1cn(C)c2ccccc12 ?
HPGD inh: inactive; ALDH1A1 inh: inactive

How did CCN(CC)S(=O)(=O)c1ccc(N2CCN(CCO)CC2)nc1 do in these assays?
PNC inhibitor: inactive; HPGD inh: inactive; ALDH1A1 inh: inactive

How did Cc1ccc(OCC(=O)c2cc(C)n(-c3ccccc3)c2C)c([N+](=O)[O-])n1 do in these assays?
PNC inhibitor: inconclusive; HPGD inh: inactive; ALDH1A1 inh: inconclusive

What do the screens show for `O=C(NC(=S)Nc1ccc(N2CCOCC2)cc1)c1ccc(Cl)cc1`?
PNC inhibitor: inactive; HPGD inh: inactive; ALDH1A1 inh: inconclusive

How did CCn1c(SCC(=O)NC(=O)Nc2ccc3c(c2)OCCO3)nnc1-c1cccs1 do in these assays?
PNC inhibitor: inactive; HPGD inh: inconclusive; ALDH1A1 inh: inconclusive

Results for COc1ccc(C2C3=C(CC(C)(C)CC3=O)Nc3c2c(=O)[nH]c(=O)n3Cc2ccccc2)cc1OC (stereo not drawn) ?
PNC inhibitor: -84.6; HPGD inh: inconclusive; ALDH1A1 inh: inactive

How did Cc1nonc1OCCNc1ccc([N+](=O)[O-])cc1[N+](=O)[O-] do in these assays?
PNC inhibitor: inactive; HPGD inh: inactive; ALDH1A1 inh: inactive

Results for CCCOc1ccc(C2C(C(=O)/C=C/c3ccco3)=C(O)C(=O)N2CCN2CCOCC2)cc1OC (stereo not drawn) ?
ALDH1A1 inh: inactive

Results for O=C(CC1Sc2ncnn2C1=O)Nc1ccccc1 (stereo not drawn) ?
PNC inhibitor: inactive; HPGD inh: 15.8µM; ALDH1A1 inh: 2µM

What do the screens show for `CC1CN=C(c2cccn2Cc2ccc(F)cc2Cl)O1` (stereo not drawn)?
PNC inhibitor: inactive; HPGD inh: inactive; ALDH1A1 inh: inactive

Results for COc1cc(/C=N/NC(=S)Nc2cccc(S(=O)(=O)N(C)C)c2)cc(OC)c1O ?
PNC inhibitor: inconclusive; HPGD inh: inactive; ALDH1A1 inh: 22µM

Results for COc1ccc(C(=O)COC(=O)Cn2nnc3ccccc32)cc1Br ?
PNC inhibitor: inactive; HPGD inh: inactive; ALDH1A1 inh: inactive

Results for Cc1ccc(NC(=O)C(=O)NNC(=O)c2cccs2)cc1 ?
ALDH1A1 inh: inactive
